Bioassay records from PubChem BioAssay.
PINK1 modulator: PINK1 expression modulation; AID 624263; PINK1 immunofluorescence, high-content cytometry, 24 h; Potency, µM (series often up to 76.6 µM), hits mostly activators; hit rate 0.2% among 410,000; active means well fitted activation curve with a large enough effect; inconclusive means small, poorly fitted or top-dose-only effect; cell line not stated here; further: nearly all actives have a fitted effect of over 65% in size
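Decision-based qHTS: stable cells, 24 h exposure to five compound concentrations, CCCP as control. Fixed cells stained for PINK1 plus nuclear, mitochondrial and cell markers, cytometer read.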
Menin-MLL TR inh: menin-MLL binding inhibition, Texas Red mutant peptide; O00255; AID 1768; Potency, µM (highest dose often 61.6 µM), actives largely listed as inhibitors; Menin + Texas Red MLL mutant peptide, fluorescence polarization; hit rate 0.23% among 270,000; active means well fitted inhibition curve with a large enough effect in the polarisation, with a control signal flat, not every such curve was filed as active; inconclusive means small, poorly fitted or top-dose-only effect, or effect the other way, or a change in a side signal; inactive means no such curve, though single readings can be large or run the other way; the % refers to the polarisation
Menin-MLL FL inh: menin-MLL binding inhibition, fluorescein peptide; 290,000 tested, under 10 active; AID 1766; FP activity change, % at 61.4 µM; Fluorescence polarization, fluorescein-MLL peptide displacement from menin; active means well fitted curve in the direction sought with a large enough effect in the polarisation, not every such curve was filed as active; inconclusive means small, poorly fitted or top-dose-only effect, or effect the other way, or a change in a side signal; inactive means no such curve, though single readings can be large or run the other way; the % refers to the polarisation
ClpP mod: qHTS Assay for Activators of ClpP. ATP-dependent Clp protease proteolytic subunit (Bacillus subtilis (strain 168)), P80244. purified B. subtilis ClpP, FRET peptide cleavage, 20 min. Potency, µM (highest dose often 57.5 µM). hit rate 1.9% among 340,000. AID 651965, 2013; active means well fitted falling curve with a large enough effect; inconclusive means small, poorly fitted or top-dose-only effect; inactive means no such curve, though single readings can be large or run the other way; further: the source files actives as falling curves though it sought activators and does not explain the sign; nearly all actives have a fitted effect of over 65% in size
Target sequence (P80244 whole entry, looked up): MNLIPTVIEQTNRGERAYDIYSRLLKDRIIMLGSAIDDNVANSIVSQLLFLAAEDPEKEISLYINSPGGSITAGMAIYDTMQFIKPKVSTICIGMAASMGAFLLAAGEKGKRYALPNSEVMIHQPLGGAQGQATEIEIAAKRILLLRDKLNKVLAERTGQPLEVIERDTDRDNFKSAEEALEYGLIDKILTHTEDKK
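Buffer: 100 mM Tris/HCl pH8, 100 mM KCl, 0.05% low protease BSA, 2.5% glycerol, 0.01% Tween-20. ClpP 10 microg/mL final; 20 min RT; delta FRET normalized to ADEP and DMSO controls.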
MLL CXXC-DNA inh: MLL CXXC-DNA interaction inhibition. hit rate 0.037% among 290,000. Q03164. AID 2662. Potency, µM (doses to about 115 µM), hits mostly inhibitors. MLL-CXXC / FITC-HOXA9 DNA fluorescence polarization; active means well fitted inhibition curve with a large enough effect in the polarisation, with a control signal flat, not every such curve was filed as active; inconclusive means small, poorly fitted or top-dose-only effect, or effect the other way, or a change in a side signal; inactive means no such curve, though single readings can be large or run the other way; the % refers to the polarisation
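Fluorescence polarization: 7 uM MLL-CXXC (stock) preincubated 5 min with compounds, then 50 nM fluorescein-HOX-A9 DNA (stock) added; 30 min ambient. Buffer 50 mM Tris-HCl pH 7.5, 50 mM NaCl, 1 mM DTT, 0.05% BSA.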
Epigenetic reg: derepresses silenced GFP reporter in murine cells | Potency, µM (titrated, usually from 53.9 µM), actives largely listed as activators | hit rate 0.2% among 280,000 | AID 1865 | murine LDR cells, GFP reporter derepression, 30 h; active means well fitted activation curve with a large enough effect; inconclusive means small, poorly fitted or top-dose-only effect; further: nearly all actives have a fitted effect of over 60% in size
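Murine LDR cells carrying a silenced, genomically integrated CMV-driven GFP reporter were exposed to compound for 30 hours at 37 C. After PBS washes, GFP-positive cells (20–120 um objects) were counted by laser-scanning microplate cytometry.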
Each line names hits and unclear results; the compound was inactive in the other large screens. Sampled rows, rich in hits. Any-hit rate of the full collection: about 1.9%.

CCOC(=O)c1[nH]c2ccc(F)cc2c1NC(=O)CCN1CCSCC1	ClpP mod inconclusive
CCOc1ccccc1-c1cc(-c2ccccc2)nc2c1c(=O)n(C)c(=O)n2C	ClpP mod 32µM
CCOc1c(C)cc(-c2ncccc2O)cc1C	ClpP mod 28µM
CC1(C)C(=O)C2(CCCCC2)C(=O)OC1c1cccn1-c1ccc([N+](=O)[O-])cc1 (configuration not stated)	ClpP mod 32µM
COC(=O)CCC(=O)NC(=S)Nc1sc(C)c(C)c1C(N)=O	none
COc1cc2c(=O)c(S(=O)(=O)c3ccc(F)cc3)cn(Cc3ccccc3C)c2cc1OC	ClpP mod inconclusive (no result: Menin-MLL TR inh, Menin-MLL FL inh, MLL CXXC-DNA inh)
CCN(CC)c1nc(N)c2c(N)nc3c(c2c1C#N)CC(c1ccccc1)O3 (configuration not stated)	Menin-MLL FL inh inconclusive, ClpP mod 28µM
CCOc1ccccc1NC(=O)n1ncc2cc(Cl)ccc21	none (no result: Menin-MLL TR inh, Menin-MLL FL inh, MLL CXXC-DNA inh)
CCCC(=O)N1CCN(c2ccc(NC(=O)c3cccs3)cc2)CC1	ClpP mod 16µM
COc1cccc(CNCCO)c1OCc1ccc(Cl)cc1	none
C[C@H]1CN([C@@H](C)CO)C(=O)CCCn2nncc2CO[C@@H]1CN(C)Cc1ccncc1	none (no result: Menin-MLL TR inh, Menin-MLL FL inh, MLL CXXC-DNA inh, Epigenetic reg)
Cc1nc(N2CCN(S(=O)(=O)c3ccccc3)CC2)c2cc(-c3ccccc3)sc2n1	ClpP mod 28µM
